Records with an inconclusive call do not appear. The source made the active and inactive calls. Rule for the calls: active = hit-call score of the fitted dose curve at least 0.9, where 1 is the maximum; inconclusive = response in the unintended direction; inactive = score below 0.9.
Assay: Tanguay_ZF_120hpf_CFIN_legacy: (Legacy) Oregon State University Tanguay Lab 120 Hour Post-fertilization zebrafish Assay for Caudal Fin Malformation (AID 2283649)
Protocol: Tanguay_ZF_120hpf_legacy is a whole embryo, multiplexed endpoint assay using zebrafish larvae exposed for 120 hours post fertilization on a 96-well plate.Tanguay_ZF_120hpf_CFIN_legacy is one of one assay component(s) measured or calculated from the Tanguay_ZF_120hpf_legacy assay. It is designed to make measurements of zebrafish development as detected with brightfield microscopy of developing zebrafish embryos.Data from the assay component Tanguay_ZF_120hpf_CFIN_legacy was analyzed into 1 assay endpoints. This assay endpoint, Tanguay_ZF_120hpf_CFIN_legacy, was analyzed in the positive analysis fitting direction relative to DMSO as the negative control and baseline of activity. Using a type of morphology reporter, gain-of-signal activity can be used to understand changes in developmentals as they relate to the whole embryo. To generalize the intended target to other relatable targets, this assay endpoint is annotated to the zebrafish development intended target family, where the subfamily is caudal fin morphogenesis.
Zebrafish husbandry: Tropical 5D wild-type adult zebrafish were housed in at an approximate density of 1000 per 100 gallon tank at the Sinnhuber Aquatic Research Laboratory, Oregon State University, Corvallis, OR. Each tank was kept at standard laboratory conditions of 28C on a 14-h light/10-h dark photoperiod in fish water consisting of reverse osmosis water supplemented with a commercially available salt (Instant Ocean). Spawning funnels were placed into the tanks the night prior, and embryos were collected and staged. To increase bioavailability, the chorion was enzymatically removed using pronase (63.6mg/ml, >/= 3.5U/mg, Sigma-Aldrich: P5147) at 4 hours post fertilization (hpf) using a custom automated dechorionator.Chemical exposures: Six hpf dechorionated embryos were placed 1 embryo per well in a 96-well plate prefilled with 90 ul of EM using automated embryo placement systems (AEPS). Ten microliters of each row of dilution plate 2 was added to 2 exposure plates. The final DMSO concentration used was 0.64% (vol/vol). Thirty-two embryos were also exposed to 5uM trimethyltin chloride (positive control). Plates were sealed to prevent evaporation and foil covered to reduce light exposure and kept in a 28C incubator. Embryos were statically exposed until 120 hpf. At 24 hpf, embryos were assessed for photomotor response using a custom photomotor response analysis tool (PRAT) and for developmental toxicity endpoints (MO24: mortality at 24 hpf, DP: developmental progression, SM: spontaneous movement, and NC: notochord distortion). At 120 hpf, locomotor activity was measured using Viewpoint Zebralab and assessed for 18 endpoints. Zebrafish acquisition and analysis program (ZAAP), a custom program designed to inventory, acquire, and manage zebrafish data, was used to collect developmental endpoints as either present or absent (i.e., binary responses were recorded). If mortality occurred for an embryo (at either 24 or 120 hpf), the non-mortality endpoints were not measured.

**Q.** For CC(C)C(=O)OCC(C)(C)C(OC(=O)C(C)C)C(C)C (stereo not given), which outcome is on record?
**A.** inactive

**Q.** For O=C(NC(=O)c1c(F)cccc1F)Nc1cc(Cl)c(OC(F)(F)C(F)F)c(Cl)c1, which outcome is on record?
**A.** inactive

**Q.** Which outcome does the source give for CCCCCCCCCc1ccc(O)cc1 here?
**A.** inactive

**Q.** With Cc1cc2c3c(c1)C(c1ccccc1)=N[C@@H](NC(=O)c1ccncc1)C(=O)N3CC2 as the compound, how does the outcome read?
**A.** inactive

**Q.** Which outcome does the source give for CCCN(CCC)N=O here?
**A.** inactive

**Q.** Which outcome does the source give for O=C(O)C(F)(F)C(F)(F)C(F)(F)C(F)(F)C(F)(F)F here?
**A.** inactive

**Q.** For CCCCCCCCCC[N+](C)(C)CCCCCCCCCC, which outcome is on record?
**A.** inactive

**Q.** With Nn1cnnc1 as the compound, how does the outcome read?
**A.** inactive

**Q.** Which outcome does the source give for N#Cc1ccc(N(CC(N)=O)CC(F)(F)F)cc1C(F)(F)F here?
**A.** inactive

**Q.** Which AC50 does the source give for C[C@]12CCC(=O)C=C1CC[C@@H]1[C@@H]2CC[C@]2(C)C(=O)CC[C@@H]12 here?
**A.** 40.4 µM (active)

**Q.** For CCC(C)(CC)c1cc(NC(=O)c2c(OC)cccc2OC)on1, which outcome is on record?
**A.** inactive

**Q.** With Cc1ccccc1CO[C@@H]1C[C@@]2(C(C)C)CC[C@]1(C)O2 as the compound, how does the outcome read?
**A.** inactive

**Q.** For CC#Cc1cc(C)nc(Nc2ccccc2)n1, which outcome is on record?
**A.** inactive

**Q.** With Clc1ccc(Cl)cc1 as the compound, how does the outcome read?
**A.** inactive

**Q.** With CC(c1ccc(O)cc1)(c1ccc(O)cc1)c1ccc(O)cc1 as the compound, how does the outcome read?
**A.** inactive

**Q.** For CCOC(=O)C(O)(c1ccc(Cl)cc1)c1ccc(Cl)cc1, which outcome is on record?
**A.** inactive

**Q.** With c1cc2ccc3cccc4ccc(c1)c2c34 as the compound, how does the outcome read?
**A.** inactive

**Q.** For ClC1=C(Cl)[C@]2(Cl)[C@@H]3[C@@H]4C[C@@H]([C@H]5O[C@@H]45)[C@@H]3[C@@]1(Cl)C2(Cl)Cl, which outcome is on record?
**A.** inactive

**Q.** With CO/C=C(/C(=O)OC)c1ccccc1COc1cccc(C(F)(F)F)n1 as the compound, how does the AC50 read?
**A.** 9.15 µM (active)

**Q.** With CCC(C)(c1ccc(O)cc1)c1ccc(O)cc1 as the compound, how does the outcome read?
**A.** inactive

**Q.** With Cc1ccc(O)c(C)c1 as the compound, how does the outcome read?
**A.** inactive

**Q.** With Cc1cccc(C)c1N as the compound, how does the outcome read?
**A.** inactive

**Q.** Which outcome does the source give for O=C(O)C(F)(F)C(F)(F)C(F)(F)C(F)(F)C(F)(F)C(F)(F)C(F)(F)C(F)(F)C(F)(F)F here?
**A.** inactive

**Q.** With CN(C)c1nc(=O)n(C2CCCCC2)c(=O)n1C as the compound, how does the outcome read?
**A.** inactive

**Q.** With COc1ccc(O)c(C(C)(C)C)c1 as the compound, how does the outcome read?
**A.** inactive

**Q.** With C=CC(N)=O as the compound, how does the outcome read?
**A.** inactive

**Q.** For CCNc1nc(NC(C)C)nc(SC)n1, which outcome is on record?
**A.** inactive

**Q.** With CCC(=O)O[C@H]1CC[C@H]2[C@@H]3CCC4=CC(=O)CC[C@]4(C)[C@H]3CC[C@]12C as the compound, how does the outcome read?
**A.** inactive

**Q.** For Cc1cccc([N+](=O)[O-])c1, which outcome is on record?
**A.** inactive

**Q.** Which outcome does the source give for Oc1c(Cl)c(Cl)c(Cl)c(Cl)c1Cl here?
**A.** inactive

**Q.** Which outcome does the source give for CCCCCCCCOC(=O)c1ccccc1C(=O)OCCCCCCCC here?
**A.** inactive

**Q.** Which outcome does the source give for CCC(C)c1cc([N+](=O)[O-])cc([N+](=O)[O-])c1O (stereo not given) here?
**A.** inactive

**Q.** With CN(C)CCO as the compound, how does the outcome read?
**A.** inactive

**Q.** For O=C(N[C@H]1CN2CCC1CC2)c1cc2ccoc2cn1, which outcome is on record?
**A.** inactive

**Q.** For ClC1=C(Cl)[C@]2(Cl)[C@@H]3[C@H]4C[C@H]([C@@H]5O[C@H]45)[C@@H]3[C@@]1(Cl)C2(Cl)Cl, which AC50 is on record?
**A.** 66.1 µM (active)

**Q.** Which outcome does the source give for ClC(Cl)=C(c1ccc(Cl)cc1)c1ccc(Cl)cc1 here?
**A.** inactive

**Q.** Which outcome does the source give for Clc1ccc(C(c2ccccc2Cl)C(Cl)(Cl)Cl)cc1 (stereo not given) here?
**A.** inactive

**Q.** For CCOCCOC(C)=O, which outcome is on record?
**A.** inactive

**Q.** For C1CC2OC2CC1C1CO1 (stereo not given), which outcome is on record?
**A.** inactive

**Q.** With Oc1ccc(Cl)cc1Cl as the compound, how does the outcome read?
**A.** inactive

Source: PubChem BioAssay (EPA / NIEHS)
